# Measurements from the supplement of paper PMC9794691.
# Tests used:
# Assay in all cases: area under confluence curve of osimertinib + compound combination regimen (DTP regrowth); compare to osimertinib-only DTP control AUC of the same experiment (AUC (confluence x time, arbitrary))
# [1] = test system: H1975
# Method in brief: (§1)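 The area under the IncuCyte confluence–time curve, calculated in Prism and taken as the median of triplicates where available, is the value reported. It was measured in EGFR-mutant NSCLC lines that received the EGFR inhibitor either alone, followed by a test compound, or together with a fixed-dose test compound until the persister stage (10–21 days) and then drug-free medium. Medium was refreshed every 3–4 days until the inhibitor-only wells were confluent again.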
# [2] = test system: HCC2279
# Method in brief: as §1
# [3] = test system: HCC2935
# Method in brief: as §1
# [4] = test system: HCC4006
# Method in brief: as §1
# [5] = test system: HCC827
# Method in brief: as §1
# [6] = test system: II-18
# Method in brief: as §1
# [7] = test compound dose 1000 nM, dosing schedule: sequential, osimertinib-only DTP control AUC in same experiment: 22968, DMSO control AUC in same experiment: 15857
# [8] = test compound dose 1000 nM, dosing schedule: upfront, osimertinib-only DTP control AUC in same experiment: 27164, DMSO control AUC in same experiment: 15857
# [9] = test compound dose 1000 nM, dosing schedule: sequential, osimertinib-only DTP control AUC in same experiment: 26096, DMSO control AUC in same experiment: 14404
# [10] = test compound dose 1000 nM, dosing schedule: upfront, osimertinib-only DTP control AUC in same experiment: 33120, DMSO control AUC in same experiment: 14404
# [11] = test compound dose 1000 nM, dosing schedule: sequential, osimertinib-only DTP control AUC in same experiment: 22314, DMSO control AUC in same experiment: 19215
# [12] = test compound dose 1000 nM, dosing schedule: upfront, osimertinib-only DTP control AUC in same experiment: 29846, DMSO control AUC in same experiment: 19215
# [13] = test compound dose 1000 nM, dosing schedule: sequential, osimertinib-only DTP control AUC in same experiment: 12791, DMSO control AUC in same experiment: 18415
# [14] = test compound dose 1000 nM, dosing schedule: upfront, osimertinib-only DTP control AUC in same experiment: 17269, DMSO control AUC in same experiment: 18415
# [15] = test compound dose 1000 nM, dosing schedule: sequential, osimertinib-only DTP control AUC in same experiment: 15330, DMSO control AUC in same experiment: 21320
# [16] = test compound dose 1000 nM, dosing schedule: upfront, osimertinib-only DTP control AUC in same experiment: 20798, DMSO control AUC in same experiment: 21320
# [17] = test compound dose 1000 nM, dosing schedule: sequential, osimertinib-only DTP control AUC in same experiment: 8624, DMSO control AUC in same experiment: 11834
# [18] = test compound dose 1000 nM, dosing schedule: upfront, osimertinib-only DTP control AUC in same experiment: 10856, DMSO control AUC in same experiment: 11834
compound,measurement,setting,value
Cc1nc(N2CCC3(CC2)CO[C@@H](C)[C@H]3N)c(CO)nc1-c1cccc(Cl)c1Cl + C=CC(=O)Nc1cc(Nc2nccc(-c3cn(C)c4ccccc34)n2)c(OC)cc1N(C)CCN(C)C [osimertinib],area under confluence curve,[1]; [7],15500
same,area under confluence curve,[1]; [8],17800
same,area under confluence curve,[2]; [9],16900
same,area under confluence curve,[2]; [10],21000
same,area under confluence curve,[3]; [11],19500
same,area under confluence curve,[3]; [12],27200
same,area under confluence curve,[4]; [13],9900
same,area under confluence curve,[4]; [14],14300
same,area under confluence curve,[5]; [15],6150
same,area under confluence curve,[5]; [16],13400
same,area under confluence curve,[6]; [17],2640
same,area under confluence curve,[6]; [18],3200
CCN1CCN(Cc2ccc(Nc3ncc(F)c(-c4cc(F)c5nc(C)n(C(C)C)c5c4)n3)nc2)CC1 [Abemaciclib] + C=CC(=O)Nc1cc(Nc2nccc(-c3cn(C)c4ccccc34)n2)c(OC)cc1N(C)CCN(C)C [osimertinib],area under confluence curve,"[1]; test compound dose 100 nM, dosing schedule: sequential, osimertinib-only DTP control AUC in same experiment: 12533, DMSO control AUC in same experiment: 14522",8980
same,area under confluence curve,"[1]; test compound dose 100 nM, dosing schedule: upfront, osimertinib-only DTP control AUC in same experiment: 18969, DMSO control AUC in same experiment: 14522",5060
same,area under confluence curve,"[2]; test compound dose 100 nM, dosing schedule: sequential, osimertinib-only DTP control AUC in same experiment: 5698, DMSO control AUC in same experiment: 27284",4410
same,area under confluence curve,"[2]; test compound dose 100 nM, dosing schedule: upfront, osimertinib-only DTP control AUC in same experiment: 30623, DMSO control AUC in same experiment: 27284",12700
same,area under confluence curve,"[3]; test compound dose 100 nM, dosing schedule: sequential, osimertinib-only DTP control AUC in same experiment: 9121, DMSO control AUC in same experiment: 11459",4760
same,area under confluence curve,"[3]; test compound dose 100 nM, dosing schedule: upfront, osimertinib-only DTP control AUC in same experiment: 12748, DMSO control AUC in same experiment: 11459",9300
same,area under confluence curve,"[4]; test compound dose 100 nM, dosing schedule: sequential, osimertinib-only DTP control AUC in same experiment: 14882, DMSO control AUC in same experiment: 10921",8540
same,area under confluence curve,"[4]; test compound dose 100 nM, dosing schedule: upfront, osimertinib-only DTP control AUC in same experiment: 18913, DMSO control AUC in same experiment: 10921",4990
same,area under confluence curve,"[5]; test compound dose 100 nM, dosing schedule: sequential, osimertinib-only DTP control AUC in same experiment: 18675, DMSO control AUC in same experiment: 48895",6450
same,area under confluence curve,"[5]; test compound dose 100 nM, dosing schedule: upfront, osimertinib-only DTP control AUC in same experiment: 25542, DMSO control AUC in same experiment: 48895",7890
same,area under confluence curve,"[6]; test compound dose 100 nM, dosing schedule: sequential, osimertinib-only DTP control AUC in same experiment: 3520, DMSO control AUC in same experiment: 13556",1010
same,area under confluence curve,"[6]; test compound dose 100 nM, dosing schedule: upfront, osimertinib-only DTP control AUC in same experiment: 6532, DMSO control AUC in same experiment: 13556",2540
O=C(c1cc(Cc2n[nH]c(=O)c3ccccc23)ccc1F)N1CCN(C(=O)C2CC2)CC1 [Olaparib] + C=CC(=O)Nc1cc(Nc2nccc(-c3cn(C)c4ccccc34)n2)c(OC)cc1N(C)CCN(C)C [osimertinib],area under confluence curve,[1]; [7],19500
same,area under confluence curve,[1]; [8],21000
same,area under confluence curve,[2]; [9],23100
same,area under confluence curve,[2]; [10],29800
same,area under confluence curve,[3]; [11],20700
same,area under confluence curve,[3]; [12],26000
same,area under confluence curve,[4]; [13],11700
same,area under confluence curve,[4]; [14],18000
same,area under confluence curve,[5]; [15],12400
same,area under confluence curve,[5]; [16],23700
same,area under confluence curve,[6]; [17],9480
same,area under confluence curve,[6]; [18],9420
C[C@@H](Nc1cc(F)cc(F)c1)c1cc(C(=O)N(C)C)cc2c(=O)cc(N3CCOCC3)oc12 + C=CC(=O)Nc1cc(Nc2nccc(-c3cn(C)c4ccccc34)n2)c(OC)cc1N(C)CCN(C)C [osimertinib],area under confluence curve,"[1]; test compound dose 1000 nM, dosing schedule: sequential, osimertinib-only DTP control AUC in same experiment: 15943, DMSO control AUC in same experiment: 20657",8220
same,area under confluence curve,"[1]; test compound dose 1000 nM, dosing schedule: upfront, osimertinib-only DTP control AUC in same experiment: 27804, DMSO control AUC in same experiment: 20657",13700
same,area under confluence curve,"[2]; test compound dose 1000 nM, dosing schedule: sequential, osimertinib-only DTP control AUC in same experiment: 21824, DMSO control AUC in same experiment: 29252",8080
same,area under confluence curve,"[2]; test compound dose 1000 nM, dosing schedule: upfront, osimertinib-only DTP control AUC in same experiment: 43517, DMSO control AUC in same experiment: 29252",21600
same,area under confluence curve,"[3]; test compound dose 1000 nM, dosing schedule: sequential, osimertinib-only DTP control AUC in same experiment: 6271, DMSO control AUC in same experiment: 13875",5860
same,area under confluence curve,"[3]; test compound dose 1000 nM, dosing schedule: upfront, osimertinib-only DTP control AUC in same experiment: 10360, DMSO control AUC in same experiment: 13875",5800
same,area under confluence curve,"[4]; test compound dose 1000 nM, dosing schedule: sequential, osimertinib-only DTP control AUC in same experiment: 19238, DMSO control AUC in same experiment: 16638",10300
same,area under confluence curve,"[4]; test compound dose 1000 nM, dosing schedule: upfront, osimertinib-only DTP control AUC in same experiment: 21234, DMSO control AUC in same experiment: 16638",5440
same,area under confluence curve,"[5]; test compound dose 1000 nM, dosing schedule: sequential, osimertinib-only DTP control AUC in same experiment: 8266, DMSO control AUC in same experiment: 27404",3540
same,area under confluence curve,"[5]; test compound dose 1000 nM, dosing schedule: upfront, osimertinib-only DTP control AUC in same experiment: 13929, DMSO control AUC in same experiment: 27404",3910
same,area under confluence curve,"[6]; test compound dose 1000 nM, dosing schedule: sequential, osimertinib-only DTP control AUC in same experiment: 21014, DMSO control AUC in same experiment: 18482",12100
same,area under confluence curve,"[6]; test compound dose 1000 nM, dosing schedule: upfront, osimertinib-only DTP control AUC in same experiment: 27084, DMSO control AUC in same experiment: 18482",10200
